According to PMC7862700, “An all-to-all approach to the identification of sequence-specific readers for epigenetic DNA modifications on cytosine”:

What was measured:
Assay in all cases: DAPPL (digital affinity profiling via proximity ligation, sequencing); 10 mM Tris-HCl pH 7.5, 50 mM NaCl, 1 mM DTT, 4% glycerol, room temperature, 30 min; GST-TFs on glutathione beads, 16-mer random dsDNA library, 0.1% formaldehyde crosslink after washing; high values mean tight binding
Settings in all cases: protein: recombinant; tags: N-terminal GST; dsDNA, one strand shown
FLI1 = molecular target: T1, FLI1 (Homo sapiens, UniProt Q01543 1-452)
T1 sequence: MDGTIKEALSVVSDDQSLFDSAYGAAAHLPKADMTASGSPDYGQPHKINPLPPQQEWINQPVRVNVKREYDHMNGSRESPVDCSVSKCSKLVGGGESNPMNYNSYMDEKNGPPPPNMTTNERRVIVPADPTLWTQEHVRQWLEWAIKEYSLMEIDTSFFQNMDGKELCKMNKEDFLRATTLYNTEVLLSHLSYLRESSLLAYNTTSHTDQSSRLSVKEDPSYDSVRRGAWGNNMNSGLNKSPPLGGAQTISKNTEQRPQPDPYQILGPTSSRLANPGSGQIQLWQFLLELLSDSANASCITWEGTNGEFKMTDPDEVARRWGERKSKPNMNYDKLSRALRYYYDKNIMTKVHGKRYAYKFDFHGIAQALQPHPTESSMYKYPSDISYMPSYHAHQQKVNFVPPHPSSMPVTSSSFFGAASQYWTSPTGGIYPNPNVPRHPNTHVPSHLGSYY
In short: (§1)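 In yeast, human transcription factors were expressed with a GST fusion, then pulled down on glutathione beads and given DNA barcodes. Pooled with a tag-only sample, they were exposed to 200 nmole of a 16-mer random double-stranded DNA library (Tris/NaCl/DTT/glycerol buffer, room temperature, 30 min), washed, crosslinked with 0.1% formaldehyde, proximity-ligated using BsaI/T4 ligase for 1 h at 37 °C, PCR-amplified and read on an Illumina NextSeq500. Each hexamer's frequency of reads for a factor, divided by the matching frequency for the tag-only sample, gives the binding signal.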

ELK1 = molecular target: T2, ELK1 (Homo sapiens, UniProt P19419 1-428)
T2 sequence: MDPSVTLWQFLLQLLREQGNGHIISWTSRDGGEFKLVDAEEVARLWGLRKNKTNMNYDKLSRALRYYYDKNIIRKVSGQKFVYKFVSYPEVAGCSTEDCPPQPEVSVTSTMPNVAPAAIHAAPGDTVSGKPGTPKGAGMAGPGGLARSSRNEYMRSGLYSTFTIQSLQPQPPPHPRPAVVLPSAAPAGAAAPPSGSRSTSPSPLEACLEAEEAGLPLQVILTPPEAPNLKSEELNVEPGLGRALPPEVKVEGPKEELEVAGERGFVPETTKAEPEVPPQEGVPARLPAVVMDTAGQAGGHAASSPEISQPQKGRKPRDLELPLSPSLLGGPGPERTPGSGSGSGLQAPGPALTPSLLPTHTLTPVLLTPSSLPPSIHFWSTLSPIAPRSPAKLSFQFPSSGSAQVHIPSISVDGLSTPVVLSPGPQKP
In short: as §1

GABPA = molecular target: T3, GABPA (Homo sapiens, UniProt Q06546 1-454)
T3 sequence: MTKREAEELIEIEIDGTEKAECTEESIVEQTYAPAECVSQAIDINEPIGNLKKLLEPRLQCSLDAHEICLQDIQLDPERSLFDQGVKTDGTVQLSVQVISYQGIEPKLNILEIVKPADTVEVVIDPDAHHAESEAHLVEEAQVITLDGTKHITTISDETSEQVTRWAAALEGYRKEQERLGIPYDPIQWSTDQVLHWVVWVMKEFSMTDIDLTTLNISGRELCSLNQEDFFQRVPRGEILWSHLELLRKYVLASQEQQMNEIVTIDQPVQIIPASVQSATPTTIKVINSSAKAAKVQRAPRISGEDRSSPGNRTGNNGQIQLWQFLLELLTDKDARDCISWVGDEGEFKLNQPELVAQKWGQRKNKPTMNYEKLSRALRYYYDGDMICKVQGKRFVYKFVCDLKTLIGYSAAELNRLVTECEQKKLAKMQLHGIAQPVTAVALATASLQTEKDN
In short: as §1

ERG = molecular target: T4, ERG (Homo sapiens, UniProt P11308 1-479)
T4 sequence: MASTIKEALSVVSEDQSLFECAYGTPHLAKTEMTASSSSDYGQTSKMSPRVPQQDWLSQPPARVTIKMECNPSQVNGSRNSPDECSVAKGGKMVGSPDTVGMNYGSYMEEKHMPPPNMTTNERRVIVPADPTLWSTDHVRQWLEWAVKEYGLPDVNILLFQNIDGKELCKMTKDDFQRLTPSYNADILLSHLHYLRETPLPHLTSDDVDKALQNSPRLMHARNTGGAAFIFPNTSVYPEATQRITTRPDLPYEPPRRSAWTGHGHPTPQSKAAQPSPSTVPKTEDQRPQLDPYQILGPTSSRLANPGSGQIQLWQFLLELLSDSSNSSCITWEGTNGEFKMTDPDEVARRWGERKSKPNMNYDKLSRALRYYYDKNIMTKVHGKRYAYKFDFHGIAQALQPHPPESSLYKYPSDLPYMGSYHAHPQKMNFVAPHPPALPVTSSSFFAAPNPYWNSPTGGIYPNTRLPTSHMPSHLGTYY
In short: as §1

ELF1 = ELF1 (Homo sapiens, UniProt P32519 1-619)
In short: as §1

EHF = molecular target: T5, EHF (Homo sapiens, UniProt Q9NZC4 1-300)
T5 sequence: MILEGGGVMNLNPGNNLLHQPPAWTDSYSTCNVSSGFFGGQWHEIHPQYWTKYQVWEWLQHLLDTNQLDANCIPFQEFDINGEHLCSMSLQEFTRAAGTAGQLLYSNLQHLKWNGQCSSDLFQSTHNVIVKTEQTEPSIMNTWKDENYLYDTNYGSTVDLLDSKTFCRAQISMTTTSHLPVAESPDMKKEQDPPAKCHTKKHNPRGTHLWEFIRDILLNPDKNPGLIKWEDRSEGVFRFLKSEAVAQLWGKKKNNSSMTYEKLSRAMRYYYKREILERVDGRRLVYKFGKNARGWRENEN
In short: as §1

SPI1 = SPI1 (Homo sapiens, UniProt P17947 1-270)
In short: as §1

SPIB = SPIB (Homo sapiens, UniProt Q01892 1-262)
In short: as §1

ELK3 = molecular target: T6, ELK3 (Homo sapiens, UniProt P41970 1-407)
T6 sequence: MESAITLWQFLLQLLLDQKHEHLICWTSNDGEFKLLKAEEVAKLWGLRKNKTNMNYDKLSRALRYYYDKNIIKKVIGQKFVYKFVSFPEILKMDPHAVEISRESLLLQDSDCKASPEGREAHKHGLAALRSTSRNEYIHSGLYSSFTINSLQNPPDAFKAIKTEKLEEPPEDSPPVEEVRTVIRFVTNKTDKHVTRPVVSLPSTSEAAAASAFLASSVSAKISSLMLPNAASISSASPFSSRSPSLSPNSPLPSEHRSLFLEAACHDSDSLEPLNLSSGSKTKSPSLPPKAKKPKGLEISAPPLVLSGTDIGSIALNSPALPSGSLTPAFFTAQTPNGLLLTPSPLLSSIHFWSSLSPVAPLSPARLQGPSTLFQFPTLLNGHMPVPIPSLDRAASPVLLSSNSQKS
In short: as §1

FEV = molecular target: T7, FEV (Homo sapiens, UniProt Q99581 1-238)
T7 sequence: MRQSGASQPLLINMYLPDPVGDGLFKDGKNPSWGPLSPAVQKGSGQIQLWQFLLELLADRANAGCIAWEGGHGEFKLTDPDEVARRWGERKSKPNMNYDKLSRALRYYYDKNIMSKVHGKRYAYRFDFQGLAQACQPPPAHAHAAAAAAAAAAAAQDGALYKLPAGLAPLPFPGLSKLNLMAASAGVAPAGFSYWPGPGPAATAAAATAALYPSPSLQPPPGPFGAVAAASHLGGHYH
In short: as §1

ETV5 = ETV5 (Homo sapiens, UniProt P41161 1-510)
In short: as §1

SPIC = molecular target: T8, SPIC (Homo sapiens, UniProt Q8N5J4 1-248)
T8 sequence: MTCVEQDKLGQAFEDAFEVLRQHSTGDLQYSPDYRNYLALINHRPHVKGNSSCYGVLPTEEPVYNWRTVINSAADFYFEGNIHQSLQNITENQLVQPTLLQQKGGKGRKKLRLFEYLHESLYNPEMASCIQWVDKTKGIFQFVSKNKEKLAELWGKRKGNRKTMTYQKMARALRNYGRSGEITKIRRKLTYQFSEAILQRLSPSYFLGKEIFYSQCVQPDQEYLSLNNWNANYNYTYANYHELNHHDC
In short: as §1

ELF4 = ELF4 (Homo sapiens, UniProt Q99607 1-663)
In short: as §1

ELK4 = molecular target: T9, ELK4 (Homo sapiens, UniProt P28324-2 1-405)
T9 sequence: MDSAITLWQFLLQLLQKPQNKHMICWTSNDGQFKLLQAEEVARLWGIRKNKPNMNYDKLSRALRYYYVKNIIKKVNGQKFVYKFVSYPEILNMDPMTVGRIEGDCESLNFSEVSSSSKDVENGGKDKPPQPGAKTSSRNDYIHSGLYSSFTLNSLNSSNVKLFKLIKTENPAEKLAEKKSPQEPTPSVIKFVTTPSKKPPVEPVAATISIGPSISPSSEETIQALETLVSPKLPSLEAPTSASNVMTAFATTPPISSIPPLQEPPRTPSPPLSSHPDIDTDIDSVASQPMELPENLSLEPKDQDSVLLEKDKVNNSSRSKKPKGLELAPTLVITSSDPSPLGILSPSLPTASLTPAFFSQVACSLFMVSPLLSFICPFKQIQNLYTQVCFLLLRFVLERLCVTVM
In short: as §1

ETV2 = molecular target: T10, ETV2 (Homo sapiens, UniProt O00321 1-342)
T10 sequence: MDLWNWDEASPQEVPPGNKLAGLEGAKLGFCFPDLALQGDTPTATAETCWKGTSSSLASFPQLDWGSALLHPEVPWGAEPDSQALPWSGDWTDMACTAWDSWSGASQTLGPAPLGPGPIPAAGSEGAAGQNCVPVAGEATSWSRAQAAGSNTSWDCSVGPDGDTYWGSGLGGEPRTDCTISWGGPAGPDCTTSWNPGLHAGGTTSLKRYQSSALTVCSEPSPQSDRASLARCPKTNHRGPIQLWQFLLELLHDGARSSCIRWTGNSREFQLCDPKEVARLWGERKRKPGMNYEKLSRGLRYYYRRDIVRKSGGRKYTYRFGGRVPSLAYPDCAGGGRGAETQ
In short: as §1

ELF3 = molecular target: T11, ELF3 (Homo sapiens, UniProt P78545 1-371)
T11 sequence: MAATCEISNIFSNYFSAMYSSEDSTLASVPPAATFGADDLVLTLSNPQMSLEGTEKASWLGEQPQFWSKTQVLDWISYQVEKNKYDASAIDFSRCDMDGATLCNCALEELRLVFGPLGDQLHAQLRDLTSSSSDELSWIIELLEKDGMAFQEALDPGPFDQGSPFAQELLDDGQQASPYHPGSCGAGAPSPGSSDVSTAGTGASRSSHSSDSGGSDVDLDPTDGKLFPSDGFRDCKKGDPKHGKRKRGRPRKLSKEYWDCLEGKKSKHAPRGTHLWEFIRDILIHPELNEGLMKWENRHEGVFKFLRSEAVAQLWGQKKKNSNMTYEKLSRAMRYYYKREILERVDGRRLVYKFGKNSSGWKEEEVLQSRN
In short: as §1

CRX = CRX (Homo sapiens, UniProt O43186 1-299)
In short: as §1

ETV1 = ETV1 (Homo sapiens, UniProt P50549 1-477)
In short: as §1

Sequence of CRX (O43186 whole entry): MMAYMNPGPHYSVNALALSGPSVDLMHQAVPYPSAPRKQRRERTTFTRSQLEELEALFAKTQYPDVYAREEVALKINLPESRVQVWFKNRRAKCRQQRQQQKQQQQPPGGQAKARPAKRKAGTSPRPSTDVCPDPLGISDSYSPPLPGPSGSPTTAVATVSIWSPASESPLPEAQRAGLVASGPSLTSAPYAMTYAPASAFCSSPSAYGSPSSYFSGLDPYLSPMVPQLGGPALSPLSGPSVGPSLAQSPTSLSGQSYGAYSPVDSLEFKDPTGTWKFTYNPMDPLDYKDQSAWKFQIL
Sequence of SPIB (Q01892 whole entry): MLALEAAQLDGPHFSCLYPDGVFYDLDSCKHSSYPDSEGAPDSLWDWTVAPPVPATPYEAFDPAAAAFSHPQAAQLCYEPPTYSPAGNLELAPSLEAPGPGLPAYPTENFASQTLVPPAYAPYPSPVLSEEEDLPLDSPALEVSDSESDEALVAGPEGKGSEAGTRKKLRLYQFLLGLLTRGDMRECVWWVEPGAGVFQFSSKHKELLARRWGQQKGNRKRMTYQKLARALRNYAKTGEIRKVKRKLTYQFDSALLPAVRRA
Sequence of ELF1 (P32519 whole entry): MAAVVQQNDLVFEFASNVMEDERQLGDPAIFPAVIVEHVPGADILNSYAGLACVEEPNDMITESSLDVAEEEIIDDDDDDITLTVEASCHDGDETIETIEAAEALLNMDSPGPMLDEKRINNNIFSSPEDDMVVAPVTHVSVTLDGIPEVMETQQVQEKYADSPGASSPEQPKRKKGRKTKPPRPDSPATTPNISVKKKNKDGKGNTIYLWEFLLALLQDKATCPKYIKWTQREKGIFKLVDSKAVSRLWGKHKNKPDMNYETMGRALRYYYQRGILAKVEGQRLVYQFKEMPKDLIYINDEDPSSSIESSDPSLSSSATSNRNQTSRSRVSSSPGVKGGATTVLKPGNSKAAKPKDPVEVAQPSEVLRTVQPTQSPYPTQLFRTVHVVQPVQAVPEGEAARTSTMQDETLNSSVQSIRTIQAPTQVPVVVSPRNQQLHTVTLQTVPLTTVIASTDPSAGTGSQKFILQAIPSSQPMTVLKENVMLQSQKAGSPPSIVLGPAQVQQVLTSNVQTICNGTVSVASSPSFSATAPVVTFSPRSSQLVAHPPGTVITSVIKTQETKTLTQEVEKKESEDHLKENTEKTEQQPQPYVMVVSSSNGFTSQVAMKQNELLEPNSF
Sequence of ETV1 (P50549 whole entry): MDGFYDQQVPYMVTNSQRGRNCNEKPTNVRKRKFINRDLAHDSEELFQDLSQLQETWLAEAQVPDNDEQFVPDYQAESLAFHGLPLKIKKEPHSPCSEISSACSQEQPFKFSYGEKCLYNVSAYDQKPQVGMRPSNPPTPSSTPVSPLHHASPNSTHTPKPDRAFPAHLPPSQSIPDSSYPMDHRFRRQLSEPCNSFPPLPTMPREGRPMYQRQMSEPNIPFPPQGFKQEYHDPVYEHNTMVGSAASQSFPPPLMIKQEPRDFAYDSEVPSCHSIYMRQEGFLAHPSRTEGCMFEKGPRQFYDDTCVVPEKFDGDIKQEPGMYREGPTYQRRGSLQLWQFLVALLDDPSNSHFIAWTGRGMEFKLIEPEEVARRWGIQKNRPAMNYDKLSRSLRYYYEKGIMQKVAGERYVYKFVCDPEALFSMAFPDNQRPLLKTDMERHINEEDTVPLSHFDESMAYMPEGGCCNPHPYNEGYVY
Sequence of ELF4 (Q99607 whole entry): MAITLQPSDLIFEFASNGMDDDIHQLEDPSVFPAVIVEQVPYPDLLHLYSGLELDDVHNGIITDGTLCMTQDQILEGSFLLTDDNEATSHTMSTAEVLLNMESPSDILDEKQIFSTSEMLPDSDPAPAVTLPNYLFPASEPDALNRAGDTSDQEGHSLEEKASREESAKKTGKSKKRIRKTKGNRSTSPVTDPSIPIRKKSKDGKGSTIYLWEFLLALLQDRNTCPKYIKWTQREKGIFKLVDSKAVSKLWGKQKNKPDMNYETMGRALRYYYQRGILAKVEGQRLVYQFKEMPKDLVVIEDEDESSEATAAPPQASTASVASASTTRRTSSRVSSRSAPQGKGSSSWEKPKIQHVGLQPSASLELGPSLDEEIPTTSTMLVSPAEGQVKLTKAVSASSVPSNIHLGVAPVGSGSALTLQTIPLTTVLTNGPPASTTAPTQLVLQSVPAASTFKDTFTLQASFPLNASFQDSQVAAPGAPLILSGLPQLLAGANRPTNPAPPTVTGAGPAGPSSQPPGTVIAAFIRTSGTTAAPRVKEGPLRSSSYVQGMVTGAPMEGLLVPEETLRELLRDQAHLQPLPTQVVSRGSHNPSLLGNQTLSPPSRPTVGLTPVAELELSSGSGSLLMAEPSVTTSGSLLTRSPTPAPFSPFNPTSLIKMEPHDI
Sequence of ETV5 (P41161 whole entry): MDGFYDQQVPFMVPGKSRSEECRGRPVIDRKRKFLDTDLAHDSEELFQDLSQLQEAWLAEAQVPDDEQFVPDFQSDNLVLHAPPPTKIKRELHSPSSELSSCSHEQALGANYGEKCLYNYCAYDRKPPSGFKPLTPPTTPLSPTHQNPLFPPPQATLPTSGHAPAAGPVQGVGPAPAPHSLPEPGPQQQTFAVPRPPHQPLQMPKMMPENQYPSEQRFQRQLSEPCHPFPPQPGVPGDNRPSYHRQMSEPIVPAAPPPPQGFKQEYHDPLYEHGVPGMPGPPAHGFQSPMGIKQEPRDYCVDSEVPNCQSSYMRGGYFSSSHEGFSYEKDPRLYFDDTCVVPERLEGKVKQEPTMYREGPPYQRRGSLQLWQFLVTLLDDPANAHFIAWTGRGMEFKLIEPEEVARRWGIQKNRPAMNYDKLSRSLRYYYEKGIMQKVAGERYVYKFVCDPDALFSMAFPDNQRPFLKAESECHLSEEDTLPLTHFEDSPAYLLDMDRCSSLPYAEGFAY

Sequence | binding signal (FLI1) | binding signal (ELK1) | binding signal (GABPA) | binding signal (ERG) | binding signal (ELF1) | binding signal (EHF) | binding signal (SPI1) | binding signal (SPIB) | binding signal (ELK3) | binding signal (FEV) | binding signal (ETV5) | binding signal (SPIC) | binding signal (ELF4) | binding signal (ELK4) | binding signal (ETV2) | binding signal (ELF3) | binding signal (CRX) | binding signal (ETV1)
CCTCGG | 1.2 fold enrichment (6-mer frequency, TF over GST control) | 1.17 fold enrichment (6-mer frequency, TF over GST control) | 1.2 fold enrichment (6-mer frequency, TF over GST control) | 1.2 fold enrichment (6-mer frequency, TF over GST control) | 1.24 fold enrichment (6-mer frequency, TF over GST control) | 1.33 fold enrichment (6-mer frequency, TF over GST control) | 1.14 fold enrichment (6-mer frequency, TF over GST control) | 1.15 fold enrichment (6-mer frequency, TF over GST control) | 1.05 fold enrichment (6-mer frequency, TF over GST control) | 1.07 fold enrichment (6-mer frequency, TF over GST control) | 1.2 fold enrichment (6-mer frequency, TF over GST control) | 1.1 fold enrichment (6-mer frequency, TF over GST control) | 1.25 fold enrichment (6-mer frequency, TF over GST control) | 1.24 fold enrichment (6-mer frequency, TF over GST control) | 1.24 fold enrichment (6-mer frequency, TF over GST control) | 1.3 fold enrichment (6-mer frequency, TF over GST control) | 1.02 fold enrichment (6-mer frequency, TF over GST control) | 1.28 fold enrichment (6-mer frequency, TF over GST control)
CCCTTG | 1.14 fold enrichment (6-mer frequency, TF over GST control) | 1.21 fold enrichment (6-mer frequency, TF over GST control) | 1.24 fold enrichment (6-mer frequency, TF over GST control) | 1.23 fold enrichment (6-mer frequency, TF over GST control) | 1.3 fold enrichment (6-mer frequency, TF over GST control) | 1.22 fold enrichment (6-mer frequency, TF over GST control) | 1.16 fold enrichment (6-mer frequency, TF over GST control) | 1.19 fold enrichment (6-mer frequency, TF over GST control) | 1.2 fold enrichment (6-mer frequency, TF over GST control) | 1.16 fold enrichment (6-mer frequency, TF over GST control) | 1.11 fold enrichment (6-mer frequency, TF over GST control) | 1.26 fold enrichment (6-mer frequency, TF over GST control) | 1.25 fold enrichment (6-mer frequency, TF over GST control) | 1.2 fold enrichment (6-mer frequency, TF over GST control) | 1.23 fold enrichment (6-mer frequency, TF over GST control) | 1.19 fold enrichment (6-mer frequency, TF over GST control) | 1.01 fold enrichment (6-mer frequency, TF over GST control) | 1.19 fold enrichment (6-mer frequency, TF over GST control)
